Laboratory results reported in PubChem BioAssay.
Results with a measured potency or affinity are listed apart. Records with an inconclusive call do not appear. Activity calls are given as the source filed them. Unless noted, the rule behind the calls is not given here.

Legend:
[1] = cytotoxicity in PAX8-dependent RMG-1 cells, dose response, cell-based, cherry-pick (AID 687029;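 active = signal drop whose fitted half-maximal concentration is at most twice the top valid dose, in every test run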;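 note: cells exposed to compound for 96 hours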)
[2] = cytotoxicity in IOSE-T80 ovarian epithelial cells, dose response, selectivity assay for PAX8 inhibitor project, cell-based, cherry-pick (AID 687032;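 active = fitted half-maximal concentration for viability loss no higher than twice the top valid dose, in every repeat run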;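 note: cells exposed to compound for 96 h before reading; 0% = neutral control wells and -100% = 2 µM mitoxantrone kill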)
[3] = non-specific cell cytotoxicity, dose response, cytotoxicity control for PAX8 inhibitor project, plate reader, dry powder samples (AID 743021)
[4] = IGROV1 ovarian cancer cell cytotoxicity, dose response, PAX8 inhibitor project, plate reader, dry powder samples (AID 743043);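 note: more negative means fewer viable cells or more cytotoxicity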
[5] = NIH:OVCAR-3 ovarian cancer cell cytotoxicity, dose response, PAX8 inhibitor project, plate reader, dry powder samples (AID 743044); conditions: max activity: at 35 µM, hits give low values unless noted
[6] = IOSE-T80 ovarian epithelial cell cytotoxicity, dose response, cytotoxicity control for PAX8 inhibitor project, plate reader, dry powder samples (AID 743045);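 note: 0% = neutral control median and -100% = positive control median; more negative values mean more cell killing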
[7] = A2780 ovarian cancer cell cytotoxicity, dose response, cytotoxicity control, plate reader, dry powder samples (AID 743046);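 note: 0% = neutral control wells and -100% = cytotoxic reference compound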
[8] = cytotoxicity in OVCAR8 ovarian cancer cells, dose response, PAX8 project, cell-based, plate reader, dry powder samples (AID 743197)

Measured: max activity

COc1cc(NC(=O)Cn2ncc(Cl)c(Cl)c2=O)c(C)cc1[N+](=O)[O-]
inactive: [1] | [2] | [3]

C[C@H]1CCCCO[C@H](CN(C)C(=O)Nc2ccc(C(F)(F)F)cc2)[C@@H](C)CN([C@@H](C)CO)C(=O)c2cc(NC(=O)Nc3ccc(F)cc3)ccc2O1
inactive: [1] | [2] | [3] | [4]

COc1cc(/C=N/NS(=O)(=O)c2ccc(C)cc2)ccc1OCc1ccc(C(=O)O)cc1
inactive: [1] | [2] | [3]

CCOc1ccc(CCN2C(=S)N([C@@H](Cc3ccc(O)cc3)CN3CCC[C@@H]3CN3C(=S)NC[C@@H]3CC(C)C)C[C@@H]2Cc2ccc(O)cc2)cc1
inactive: [1] | [2] | [3]

COc1ccccc1-n1cc([C@@H]2C[C@H]3CN(c4ccccc4)C(=O)[C@]34CCCN24)cn1
inactive: [1] | [2] | [3]

Cn1nnnc1Sc1ncnc2scc(-c3cccc(F)c3)c12
inactive: [1] | [2] | [3]

Cc1ccc(S(=O)(=O)CCC(=O)c2ccc(F)cc2)cc1
inactive: [1] | [2] | [3]

Cc1cccc(C)c1NS(=O)(=O)c1ccc(-c2cnc(C3CC3)o2)cc1
inactive: [1] | [2] | [3]

CC(=NNC(=S)N1CCN(C2CCCCCC2)CC1)c1ccccn1
inactive: [1] | [2] | [3]

NC(=O)c1ccsc1NC(=O)c1ccc([N+](=O)[O-])o1
inactive: [1] | [2] | [3]

CCOCCCNC(=O)c1ccc2c(c1)N=C(CC)c1cc(Br)ccc1S2
inactive: [1] | [2] | [3]

CCOc1ccccc1C1C2=C(COC2=O)Nc2cc3c(cc21)OCO3 (configuration not stated)
inactive: [1] | [2] | [3]

Cn1cc(C2=C(c3ccc(Cl)cc3Cl)C(=O)NC2=O)c2ccccc21
inactive: [1] | [2] | [3]

COc1cccc2c1C(=O)c1c(O)c3c(c(O)c1C2=O)CC(O)(C(C)=O)CC3OC1CC(N(C)C)C(O)C(C)O1 (configuration not stated)
inactive: [1] | [2] | [3]

Cc1cc(NC(=O)c2ccc([N+](=O)[O-])o2)ccc1NC(=O)c1ccco1
inactive: [1] | [2] | [3]

CC(=O)NC(c1ccc2ccccc2c1)c1ccc2cccnc2c1O (configuration not stated)
inactive: [1] | [2] | [3]

COc1ccccc1NS(=O)(=O)c1cccc(C(=O)N/N=C/c2ccc([N+](=O)[O-])o2)c1
inactive: [1] | [2] | [3]

COc1ccc(OC)c(-c2nnc3n2N=C(c2ccc(OC)c(OC4CCOC4)c2)CS3)c1 (configuration not stated)
inactive: [1] | [2] | [3]

CCS(=O)(=O)N1Cc2ccccc2CC1C(=O)Nc1nnc(SCc2c(Cl)cccc2Cl)s1 (configuration not stated)
inactive: [1] | [2] | [3]

CC1CCN(CCc2nc3cc(NS(=O)(=O)c4ccccc4)ccc3n2C)CC1
inactive: [1] | [2] | [3]

CC[C@@]1(O)C(=O)OCc2c1cc1n(c2=O)Cc2cc3c(N)cccc3nc2-1
inactive: [1] | [2] | [3]

COC(=O)c1ccccc1-c1c2ccc(=N)cc-2oc2cc(N)ccc12
inactive: [1] | [2] | [3]

COc1cc(/C=C2\COC/C(=C\c3cc(OC)c(OC)c(OC)c3)C2=O)cc(OC)c1OC
inactive: [1] | [2] | [3]

C=C1C(=O)[C@]23C[C@H]1CCC2[C@]1(C)CCC[C@@](C)(C(=O)O)C1C[C@@H]3O (some centres not stated)
inactive: [1] | [2] | [3]

Cc1ccc(C)c(CSC2=NCCN2C(=O)Cc2ccc([N+](=O)[O-])cc2)c1
inactive: [1] | [2] | [3]

CCN1CCN(Cc2ccc(NC(=O)c3cc(NC(=O)C(=O)c4c[nH]c5ccccc45)cc(OC)c3)cc2C(F)(F)F)CC1
inactive: [1] | [2] | [3]

Oc1c(I)cc(I)c2cccnc12
inactive: [1] | [2] | [3]

CC(=O)N1CCc2c(sc(NC(=O)c3ccc([N+](=O)[O-])o3)c2C#N)C1
inactive: [1] | [2] | [3]

CCC(=O)OCCNc1cc(Sc2nccn2C)c2nonc2c1[N+](=O)[O-]
inactive: [1] | [2] | [3]

Oc1ccc2ccccc2c1N=Nc1nccs1
inactive: [1] | [2] | [3]

C[C@H]1CCCCO[C@H](CN(C)C(=O)Nc2ccc(C(F)(F)F)cc2)[C@@H](C)CN([C@@H](C)CO)C(=O)c2cc(NS(=O)(=O)c3ccc(F)cc3)ccc2O1
inactive: [1] | [2] | [3] | [4] | [5] 19.1% [at 4.2 µM, hits give low values] | [6] | [7]

C[C@H](CO)N1C[C@H](C)[C@H](CN(C)Cc2ccc(C(F)(F)F)cc2)OCCCC[C@H](C)Oc2ccc(NC(=O)CCC(F)(F)F)cc2C1=O
inactive: [1] | [2] | [3] | [4] | [6] | [7]

CC1(C)CC(=O)c2sc(NC(=O)CCS(=O)(=O)c3ccccc3)nc2C1
inactive: [1] | [2] | [3] | [4] | [5] | [7]

C[C@@H]1CN([C@H](C)CO)C(=O)c2cc(NC(=O)Nc3ccc(C(F)(F)F)cc3)ccc2O[C@@H](C)CCCCO[C@H]1CN(C)S(=O)(=O)c1ccc(F)cc1
inactive: [1] | [2] | [3] | [4] | [5] -20.5% [at 8 µM, hits give low values] | [6] | [7] | [8]

N#Cc1ccc(-c2ccc(C3[C@@H]4CN(C(=O)c5ccc6c(c5)OCO6)C[C@H]3N4)cc2)cc1 (some centres not stated)
inactive: [1] | [2] | [3] | [4] | [6] | [7] | [8]

C[C@@H]1CN([C@H](C)CO)C(=O)c2cc(NS(=O)(=O)c3ccc(Cl)cc3)ccc2O[C@@H](C)CCCCO[C@H]1CN(C)Cc1ccc(Cl)c(Cl)c1
inactive: [1] | [2] | [3] | [4] | [6] | [7] | [8]

C[C@H]1CN([C@@H](C)CO)S(=O)(=O)c2ccc(C#CC3CCCC3)cc2O[C@@H]1CN(C)Cc1cccnc1
inactive: [1] | [2] | [3] | [4] | [6] | [7]

C[C@@H]1CCCCO[C@@H](CN(C)C(=O)Nc2ccc(C(F)(F)F)cc2)[C@H](C)CN([C@@H](C)CO)C(=O)c2cc(NC(=O)Nc3ccc(C(F)(F)F)cc3)ccc2O1
inactive: [1] | [2] | [3] | [4] | [5] -30.2% | [6] | [7] | [8]

COc1ccc(NC(=O)N(C)C[C@H]2OCCCC[C@@H](C)Oc3ccc(NC(=O)Nc4ccc(C(F)(F)F)cc4)cc3C(=O)N([C@@H](C)CO)C[C@@H]2C)cc1
inactive: [1] | [2] | [3] | [4] | [6] | [7]

Cc1ccc(S(=O)(=O)Nc2ccc3c(c2)C(=O)N([C@@H](C)CO)C[C@H](C)[C@@H](CN(C)C(=O)Nc2cccc4ccccc24)OCCCC[C@@H](C)O3)cc1
inactive: [1] | [2] | [3] | [4] | [6] | [7] | [8]

COc1ccc(S(=O)(=O)Nc2ccc3c(c2)CC(=O)N([C@H](C)CO)C[C@H](C)[C@@H](CN(C)Cc2ccc(C(F)(F)F)cc2)O3)cc1
inactive: [1] | [2] | [3] | [4] | [5] -8.3% [at 8 µM, hits give low values] | [6] | [7]

C[C@H]1CCCCO[C@@H](CN(C)Cc2ccc(Cl)c(Cl)c2)[C@@H](C)CN([C@@H](C)CO)C(=O)c2cc(NC(=O)Nc3ccc(C(F)(F)F)cc3)ccc2O1
inactive: [1] | [2] | [3] | [4] | [6]

CC(C)CC#Cc1ccc2c(c1)O[C@H](CN(C)Cc1ccc(F)cc1)[C@H](C)CN([C@H](C)CO)S2(=O)=O
inactive: [1] | [2] | [3] | [4] | [5] 38.6% [at 2.1 µM, hits give low values] | [6] | [7]

C[C@@H]1CN([C@@H](C)CO)C(=O)Cc2cc(NC(=O)NC3CCCCC3)ccc2O[C@H]1CN(C)Cc1ccc(-c2ccccc2)cc1
inactive: [1] | [2] | [3] | [4] | [6]

C[C@@H]1CCCCO[C@H](CN(C)S(=O)(=O)c2ccc(Cl)cc2)[C@H](C)CN([C@@H](C)CO)C(=O)c2cc(N(C)C)ccc2O1
inactive: [1] | [2] | [3] | [4] | [5] 36.7% [at 16 µM, hits give low values] | [6] | [7] | [8]

O=C(Nc1ccccc1)N1CCCCN2[C@H](C1)[C@@H](c1ccc(C#Cc3ccccc3)cc1)[C@@H]2CO
inactive: [1] | [2] | [3] | [4] | [6] | [7]

C[C@@H]1CCCCO[C@H](CN(C)Cc2ccc(Cl)c(Cl)c2)[C@H](C)CN([C@@H](C)CO)C(=O)c2cc(NC(=O)Nc3ccc(C(F)(F)F)cc3)ccc2O1
inactive: [1] | [2] | [3] | [4] | [6] | [7]

Cc1noc(C)c1S(=O)(=O)Nc1ccc2c(c1)C(=O)N([C@@H](C)CO)C[C@H](C)[C@@H](CN(C)C(=O)Nc1ccc(C(F)(F)F)cc1)OCCCC[C@H](C)O2
inactive: [1] | [2] | [3] | [4] | [6] | [7]

C[C@@H]1CCCCO[C@H](CN(C)C(=O)Nc2ccc(F)cc2)[C@@H](C)CN([C@@H](C)CO)C(=O)c2cc(NS(=O)(=O)c3ccc(Cl)cc3)ccc2O1
inactive: [1] | [2] | [3] | [4] | [6] | [7]

CS(=O)(=O)Nc1ccc2c(c1)[C@@H]1C[C@H](CC(=O)NCc3ccc(Oc4ccccc4)cc3)O[C@@H](CO)[C@@H]1O2
inactive: [1] | [2] | [3] | [4] | [6] | [7] | [8]

C[C@@H]1CN([C@H](C)CO)C(=O)c2cc(NC(=O)CCC(F)(F)F)ccc2O[C@@H](C)CCCCO[C@@H]1CN(C)Cc1ccc(C(F)(F)F)cc1
inactive: [1] | [2] | [3] | [4] | [6]
